About 83,000 compounds went through this panel and 20% of them were active in at least one assay; those are over-represented in the sample as a whole.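 Testing used 96-well plates and a 48-hour single-concentration exposure. Example: -40 means 40% of the starting cells died.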 Active and inactive are the calls of the source. Rule for the calls: active = growth percent below 10; inactive = the rest.
Columns and labels:
Experiment in all cases: NCI-60 one-dose screen, 48 h (100 = growth as untreated, 0 = no growth, -100 = all killed)
Settings in all cases: 10 µM unless noted
RPMI-8226 leukemia = system: RPMI-8226 leukemia
OVCAR-8 ovarian = system: OVCAR-8 ovarian
OVCAR-5 ovarian = system: OVCAR-5 ovarian
OVCAR-4 ovarian = system: OVCAR-4 ovarian
IGROV1 ovarian = system: IGROV1 ovarian
OVCAR-3 ovarian = system: OVCAR-3 ovarian
HS 578T breast = system: HS 578T breast
NCI/ADR-RES ovarian = system: NCI/ADR-RES ovarian
T-47D breast = system: T-47D breast
BT-549 breast = system: BT-549 breast
MDA-MB-435 melanoma = system: MDA-MB-435 melanoma
SW-620 colon = system: SW-620 colon
MCF7 breast = system: MCF7 breast
HCT-116 colon = system: HCT-116 colon
HCC-2998 colon = system: HCC-2998 colon
KM12 colon = system: KM12 colon
SK-OV-3 ovarian = system: SK-OV-3 ovarian

Measured: growth

Nc1c(C(=O)C[C@@H](N)CO)ccc2c1C(=O)CCO2
inactive: RPMI-8226 leukemia 19.2% | OVCAR-8 ovarian 35.8% | OVCAR-5 ovarian 72.8% | OVCAR-4 ovarian 86.4% | IGROV1 ovarian 51.4% | OVCAR-3 ovarian 23.5% | HS 578T breast 110% | NCI/ADR-RES ovarian 61.2% | T-47D breast 33.6% | BT-549 breast 41.9% | MDA-MB-435 melanoma 68.3% | MCF7 breast 22.5% | HCT-116 colon 37.9% | KM12 colon 20.1%
active: SW-620 colon 5.93% | HCC-2998 colon -5.53%

CCCCCCCCCCCCCC
inactive: RPMI-8226 leukemia 103% | OVCAR-5 ovarian 108% | OVCAR-4 ovarian 103% | SK-OV-3 ovarian 104% | IGROV1 ovarian 117% | OVCAR-3 ovarian 122% | HS 578T breast 106% | NCI/ADR-RES ovarian 96.9% | T-47D breast 101% | BT-549 breast 112% | MDA-MB-435 melanoma 104% | SW-620 colon 104% | MCF7 breast 91.1% | HCT-116 colon 102% | HCC-2998 colon 97.8% | KM12 colon 115%

COc1ccc(-n2nc(C(=O)Nc3ccc(F)cc3)nc2-c2cc(OC)c(OC)c(OC)c2)cc1
inactive: RPMI-8226 leukemia 96.8% | OVCAR-5 ovarian 97.8% | OVCAR-4 ovarian 90.5% | SK-OV-3 ovarian 94.8% | IGROV1 ovarian 98.1% | OVCAR-3 ovarian 92.4% | HS 578T breast 89.3% | NCI/ADR-RES ovarian 85% | T-47D breast 75.3% | BT-549 breast 73% | SW-620 colon 96.6% | MCF7 breast 91.8% | KM12 colon 96%

COc1cc(OC)c(C(=O)/C=C/c2cccc(OC(C)=O)c2)cc1CC=C(C)C
active: RPMI-8226 leukemia 7.53%
inactive: OVCAR-5 ovarian 107% | OVCAR-4 ovarian 75.1% | SK-OV-3 ovarian 102% | IGROV1 ovarian 59.2% | OVCAR-3 ovarian 37.7% | HS 578T breast 99% | NCI/ADR-RES ovarian 72% | T-47D breast 52.3% | BT-549 breast 81.8% | MDA-MB-435 melanoma 73.6% | SW-620 colon 35.5% | MCF7 breast 44.6% | HCT-116 colon 47.1% | HCC-2998 colon 72.9% | KM12 colon 68.8%

Fc1cc(-c2cnc3nonc3n2)c(Cl)cc1Cl
inactive: OVCAR-8 ovarian 97.3% | OVCAR-5 ovarian 88.6% | OVCAR-4 ovarian 59.6% | SK-OV-3 ovarian 98.5% | IGROV1 ovarian 77% | OVCAR-3 ovarian 10.3% | HS 578T breast 111% | NCI/ADR-RES ovarian 102% | T-47D breast 63.2% | BT-549 breast 99.7% | MDA-MB-435 melanoma 90.1% | SW-620 colon 38.7% | MCF7 breast 69.7% | HCC-2998 colon 103% | KM12 colon 88.2%
active: HCT-116 colon 7.65%

NC(N)=N/N=C/c1ccc(Cl)cc1
active: MDA-MB-435 melanoma -53.2%
inactive: OVCAR-8 ovarian 88.3% | OVCAR-5 ovarian 89.6% | SK-OV-3 ovarian 76.5% | IGROV1 ovarian 97.6% | OVCAR-3 ovarian 56.8% | HS 578T breast 75.4% | NCI/ADR-RES ovarian 79.9% | BT-549 breast 77.4% | SW-620 colon 24.5% | MCF7 breast 23.5% | HCT-116 colon 50.8% | HCC-2998 colon 86.8% | KM12 colon 15.5%

N=C(N)c1ccc(NCCNc2ccc(C(=N)N)cc2)cc1
inactive: OVCAR-8 ovarian 92.4% | OVCAR-5 ovarian 95.1% | OVCAR-4 ovarian 110% | SK-OV-3 ovarian 133% | IGROV1 ovarian 98.5% | OVCAR-3 ovarian 110% | HS 578T breast 109% | NCI/ADR-RES ovarian 99% | T-47D breast 137% | BT-549 breast 133% | MDA-MB-435 melanoma 105% | SW-620 colon 106% | HCT-116 colon 114% | HCC-2998 colon 119% | KM12 colon 105%

CC1=CCC2C1CC=C(C)C(CC[C@H]1[C@@](C)(O)CCC3OC(C)(C)[C@H](OC(=O)c4ccccc4)CC[C@@]31C)C2(C)C (some centres undefined)
inactive: OVCAR-8 ovarian 87.4% | OVCAR-5 ovarian 100% | OVCAR-4 ovarian 71.5% | SK-OV-3 ovarian 93.8% | IGROV1 ovarian 102% | OVCAR-3 ovarian 72.8% | HS 578T breast 110% | NCI/ADR-RES ovarian 95% | T-47D breast 74.4% | BT-549 breast 106% | MDA-MB-435 melanoma 86.8% | SW-620 colon 80% | HCT-116 colon 51.5% | HCC-2998 colon 97.9% | KM12 colon 98.9%

COc1ccc(-c2cc(-c3cc4ccccc4oc3=O)n(-c3ccccc3)n2)cc1
active: HCT-116 colon 2.14%
inactive: RPMI-8226 leukemia 86.4% | OVCAR-5 ovarian 91.1% | OVCAR-4 ovarian 13.2% | SK-OV-3 ovarian 76.7% | IGROV1 ovarian 14% | OVCAR-3 ovarian 68.2% | HS 578T breast 66.4% | NCI/ADR-RES ovarian 69.5% | T-47D breast 73.1% | BT-549 breast 75.1% | MDA-MB-435 melanoma 100% | SW-620 colon 66.6% | MCF7 breast 76% | HCC-2998 colon 103%

O=C(O)c1ccccc1Oc1cc(-c2ccco2)nc(OCCN2CCOCC2)n1
inactive: RPMI-8226 leukemia 99.8% | OVCAR-8 ovarian 105% | OVCAR-5 ovarian 99.6% | SK-OV-3 ovarian 99.8% | IGROV1 ovarian 103% | OVCAR-3 ovarian 126% | HS 578T breast 112% | NCI/ADR-RES ovarian 99.7% | T-47D breast 97.2% | BT-549 breast 96.6% | MDA-MB-435 melanoma 101% | SW-620 colon 115% | MCF7 breast 102% | HCT-116 colon 97.9% | HCC-2998 colon 108% | KM12 colon 111%

COc1ccc(-c2nc3ccccc3n3cccc23)cc1
inactive: OVCAR-8 ovarian 103% | OVCAR-5 ovarian 113% | OVCAR-4 ovarian 99.8% | SK-OV-3 ovarian 122% | IGROV1 ovarian 47.1% | OVCAR-3 ovarian 101% | HS 578T breast 111% | NCI/ADR-RES ovarian 107% | T-47D breast 107% | BT-549 breast 95.4% | MDA-MB-435 melanoma 126% | SW-620 colon 101% | MCF7 breast 81.9% | HCT-116 colon 92% | HCC-2998 colon 110% | KM12 colon 99%

COc1ccc(-c2nn(C(=O)NCCN(C)C)cc2-c2ccncc2)cc1Cl
active: SK-OV-3 ovarian 9.29% | MDA-MB-435 melanoma -25.3%
inactive: OVCAR-8 ovarian 20.4% | OVCAR-5 ovarian 76.9% | OVCAR-4 ovarian 57.6% | IGROV1 ovarian 54.1% | HS 578T breast 66.5% | NCI/ADR-RES ovarian 14.5% | T-47D breast 37.1% | BT-549 breast 58.6% | SW-620 colon 30.5% | MCF7 breast 19.3% | HCT-116 colon 23.1% | HCC-2998 colon 76.4% | KM12 colon 43.3%

Cn1cnc([N+](=O)[O-])c1S(=O)(=O)Oc1ccccc1
inactive: OVCAR-8 ovarian 100% | OVCAR-5 ovarian 103% | OVCAR-4 ovarian 112% | SK-OV-3 ovarian 101% | IGROV1 ovarian 85.7% | HS 578T breast 105% | NCI/ADR-RES ovarian 92% | BT-549 breast 100% | MDA-MB-435 melanoma 101% | SW-620 colon 56% | MCF7 breast 84.3% | HCT-116 colon 68.4% | HCC-2998 colon 101% | KM12 colon 100%
active: OVCAR-3 ovarian 1.83% | T-47D breast 5.06%

COC(=O)CSc1ccc(Cl)cc1
inactive: OVCAR-8 ovarian 106% | OVCAR-5 ovarian 107% | SK-OV-3 ovarian 102% | IGROV1 ovarian 93.9% | OVCAR-3 ovarian 122% | HS 578T breast 108% | NCI/ADR-RES ovarian 115% | T-47D breast 98.7% | BT-549 breast 105% | MDA-MB-435 melanoma 107% | SW-620 colon 106% | MCF7 breast 97.2% | HCT-116 colon 95.5% | HCC-2998 colon 97.4%

COc1cc(-c2nc(-c3ccc(-c4nc5ccc(F)cc5[nH]4)cc3)no2)cc(OC)c1OC
active: OVCAR-8 ovarian 5.86% | T-47D breast 8.56%
inactive: OVCAR-5 ovarian 72.9% | OVCAR-4 ovarian 30.9% | SK-OV-3 ovarian 85.5% | IGROV1 ovarian 47.3% | OVCAR-3 ovarian 36.6% | HS 578T breast 30.5% | NCI/ADR-RES ovarian 13.3% | BT-549 breast 35.7% | MDA-MB-435 melanoma 46.8% | SW-620 colon 55.3% | MCF7 breast 41.1% | HCC-2998 colon 81.5%

NC(N)=N/N=C/c1cccc(Cl)c1Cl
inactive: OVCAR-8 ovarian 87.5% | OVCAR-5 ovarian 85% | SK-OV-3 ovarian 80% | IGROV1 ovarian 86.5% | OVCAR-3 ovarian 72.8% | HS 578T breast 71.3% | NCI/ADR-RES ovarian 75.7% | T-47D breast 81.5% | BT-549 breast 65.9% | MCF7 breast 17.6% | HCT-116 colon 67.9% | KM12 colon 10.5%
active: MDA-MB-435 melanoma 4.26% | SW-620 colon -4.72% | HCC-2998 colon 7.38%

C=CCOC(=O)C1=C(C)NC2=C(C(=O)CCC2)C1c1ccc(F)cc1 (centres undefined)
inactive: OVCAR-8 ovarian 97% | OVCAR-5 ovarian 98% | OVCAR-4 ovarian 98.7% | SK-OV-3 ovarian 86.6% | IGROV1 ovarian 99.2% | OVCAR-3 ovarian 109% | HS 578T breast 88.4% | NCI/ADR-RES ovarian 101% | T-47D breast 89.4% | BT-549 breast 99.4% | MDA-MB-435 melanoma 101% | SW-620 colon 94.4% | MCF7 breast 95.6% | HCT-116 colon 92.3% | HCC-2998 colon 104% | KM12 colon 93.8%

COc1cc2c(c(OC)c1O)C(=O)C(OC)C(c1ccc(O)c(O)c1)O2 (centres undefined)
active: RPMI-8226 leukemia -19.3% | OVCAR-3 ovarian -24% | BT-549 breast -14.6% | MDA-MB-435 melanoma -23.8% | HCT-116 colon 3.39% | KM12 colon 8.81%
inactive: OVCAR-8 ovarian 17.1% | OVCAR-5 ovarian 42.5% | OVCAR-4 ovarian 37.8% | SK-OV-3 ovarian 46.5% | HS 578T breast 24.7% | NCI/ADR-RES ovarian 16.6% | SW-620 colon 22.6% | MCF7 breast 11% | HCC-2998 colon 20.1%

COc1cc(NC(=O)CSc2nc3ccc(Cl)cc3c(=O)n2Cc2ccccc2)cc(OC)c1OC
inactive: OVCAR-8 ovarian 68.7% | OVCAR-5 ovarian 85.4% | OVCAR-4 ovarian 81.1% | SK-OV-3 ovarian 72% | IGROV1 ovarian 84.9% | OVCAR-3 ovarian 77.7% | HS 578T breast 47.4% | NCI/ADR-RES ovarian 67.7% | T-47D breast 55.7% | BT-549 breast 31.2% | MDA-MB-435 melanoma 78.2% | SW-620 colon 81.6% | MCF7 breast 70.2% | HCT-116 colon 51.6% | HCC-2998 colon 90.5% | KM12 colon 51.5%

O=P(O)(O)C(O)(Cc1cccnc1)P(=O)(O)O
inactive: OVCAR-8 ovarian 94.6% | OVCAR-5 ovarian 118% | OVCAR-4 ovarian 86.9% | SK-OV-3 ovarian 111% | IGROV1 ovarian 95.8% | OVCAR-3 ovarian 100% | NCI/ADR-RES ovarian 102% | T-47D breast 76.6% | BT-549 breast 86.3% | MDA-MB-435 melanoma 97.6% | SW-620 colon 98.7% | MCF7 breast 91.2% | HCT-116 colon 106% | HCC-2998 colon 119% | KM12 colon 100%
